Screens from PubChem.
AI-2 QS modul: modulates the Vibrio harveyi AI-2 quorum sensing system; Vibrio harveyi JMH597 AI-2 luminescence/OD600 ratio, 9 h; hits give low values; strain lacks LuxN and CqsS sensors; 0 = neutral-control median; activity change, % at 7.5 µM; hit rate 0.4% among 300,000; in the data active = activity change below about -75%, passing the limit was not always enough;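 note: luminescence divided by OD600 gain over 9 h not by final OD600 alone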
GRIN3A LBD mod: NR3A (human) ligand-binding domain modulation | NR3A LBD differential scanning fluorimetry, Tm shift; 0% = protein alone, 100% = glycine-bound protein | hit rate 2.5% among 340,000 | AID 1259313 | Tm shift relative to glycine control, % at 25 µM;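 active = melting temperature shift of at least 10% of the positive control shift, at one fixed dose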
NTR1 ag: NTR1 (human) agonism; NTR1-U2OS beta-arrestin-GFP spot imaging, agonist mode; activation, % at 20 µM; hit rate 0.17% among 330,000; AID 493036;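 active = activation at or above 40% of the spot to cytoplasm intensity ratio, with at least 20 cells analyzed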
Mot1-301 SUMO: blocks SUMOylation pathway, rescuing yeast Mot1-301 growth; S. cerevisiae Mot1-301 growth rescue, ATP luminescence, 38.5C; percent above DMSO median, 100 means doubled; growth rescue, % at 18.8 µM; hit rate 1% among 320,000;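 active = every valid replicate shows activation above 250% relative to neutral control wells; inactive = the rest, any valid replicate at or below 250%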
AHR activator: activators of human aryl hydrocarbon receptor; P35869; AHR-responsive luciferase reporter cells, luminescence; activation, % at 5 µM; hit rate 2.5% among 320,000; AID 2796; in the data active = activation above about 47%
Target sequence (P35869 whole entry, looked up): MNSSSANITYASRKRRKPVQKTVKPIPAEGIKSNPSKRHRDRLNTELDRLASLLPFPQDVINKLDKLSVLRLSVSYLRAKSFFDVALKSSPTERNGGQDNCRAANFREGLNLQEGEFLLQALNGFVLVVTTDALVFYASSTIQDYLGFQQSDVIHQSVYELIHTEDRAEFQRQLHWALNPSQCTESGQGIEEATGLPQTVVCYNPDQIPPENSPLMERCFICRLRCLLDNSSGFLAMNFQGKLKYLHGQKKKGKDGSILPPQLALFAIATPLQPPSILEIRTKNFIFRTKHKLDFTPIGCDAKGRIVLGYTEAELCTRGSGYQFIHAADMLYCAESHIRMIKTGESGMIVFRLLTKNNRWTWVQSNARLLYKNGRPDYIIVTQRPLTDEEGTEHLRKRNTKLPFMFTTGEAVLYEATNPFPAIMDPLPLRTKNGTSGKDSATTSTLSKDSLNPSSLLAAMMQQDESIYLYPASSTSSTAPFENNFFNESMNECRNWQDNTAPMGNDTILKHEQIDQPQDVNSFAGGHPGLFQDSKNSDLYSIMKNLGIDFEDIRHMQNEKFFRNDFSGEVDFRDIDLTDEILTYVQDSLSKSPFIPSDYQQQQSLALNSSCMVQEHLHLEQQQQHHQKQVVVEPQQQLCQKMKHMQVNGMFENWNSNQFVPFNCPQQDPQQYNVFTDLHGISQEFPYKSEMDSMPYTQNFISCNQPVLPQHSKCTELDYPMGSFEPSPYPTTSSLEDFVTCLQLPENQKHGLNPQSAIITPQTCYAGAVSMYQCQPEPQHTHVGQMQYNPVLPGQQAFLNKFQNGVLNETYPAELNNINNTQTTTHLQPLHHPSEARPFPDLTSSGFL
H9c2 protect: modulators protecting cardiomyocytes from myocardial damage; H9c2 cardiomyocytes, H2O2 injury protection, ATPLite, 2 h; protection from H2O2 cell death, % at 20 µM; hit rate 0.63% among 360,000; AID 588492;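 active = compounds giving at least 50% protection of heart cells from peroxide-induced death in the single-dose screen, raw or plate-pattern-corrected value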
Large screens that a line does not name were inactive. Rows were chosen to be rich in hits. Some 6.2% of all compounds tested hit in one or more screens of this group.

O=c1c2ccccc2ncn1C1CCCCC1	none
Cn1cccc1C(=O)NC(=O)COC(=O)c1ccc(S(C)(=O)=O)c([N+](=O)[O-])c1	none (no result: AI-2 QS modul)
Cc1ccc(C(=O)Nc2ccc3cn[nH]c3c2)cc1S(=O)(=O)N1CCCCC1	AHR activator 55.0
COC(=O)Nc1ccc2c(c1)ncn2C1CCCCC1	AHR activator 66.2
O=C(O)c1cc2c(ccc3ccccc32)oc1=O	none (no result: GRIN3A LBD mod)
Brc1cc2[nH]cnc2c2ccccc12	AHR activator 63.0
CCCOc1ccc(C(=O)Nc2ccc(CN3CCOCC3)cc2)cc1	none
O=C(N/N=C/c1ccccc1Cl)c1[nH]c2ccc(Br)cc2c1-c1ccccc1	GRIN3A LBD mod 29
C/C(=N\O)c1ccc(Cl)c(Cl)c1	none (no result: H9c2 protect)
COc1ccc(CN2CCOCC2)cc1	none
O=C(c1cccc(C(F)(F)F)c1)C1CCCN(C(=O)CN2CCOC2=O)C1 (stereo not drawn)	GRIN3A LBD mod 11.1
O=C1C=C(c2ccc3[nH]ccc3c2)C[C@@H](c2ccc(Cl)cc2)C1	GRIN3A LBD mod 22 (no result: AI-2 QS modul)
CCOC(=O)c1ccc(NC(=O)Cn2nc(C)c3ccccc3c2=O)cc1	AI-2 QS modul -97
COc1cccc(/C=N/Nc2nccnc2Cl)c1O	AI-2 QS modul inconclusive (no result: Mot1-301 SUMO, AHR activator)
C/C(=C\C(=O)c1ccc(Br)cc1)NCc1ccc2c(c1)OCO2	none
CCOC(=O)c1c(C)[nH]c(C(=O)N/N=C\c2ccccc2O)c1C	GRIN3A LBD mod 17 (no result: NTR1 ag)
CCOC(=O)c1ccc(NC(=O)Cn2ncc(Cl)c(Cl)c2=O)cc1	AI-2 QS modul -96
COc1cccc(NC(=O)Nc2ccc3nsnc3c2)c1	GRIN3A LBD mod 37
O=C(Oc1ccc(-c2csnn2)cc1)c1cccs1	GRIN3A LBD mod 29
COc1cc(/C=C2\SC(=Nc3ccc(Cl)c(C(=O)O)c3)NC2=O)c(Br)c(Br)c1O	GRIN3A LBD mod 12.9 (no result: AHR activator)
O=C(Nc1ccc(CN2CCOCC2)cc1)c1ccc(-c2cccc([N+](=O)[O-])c2)o1	H9c2 protect 62
CN1CCN(c2ncnc3c2ncn3[C@H]2CN(Cc3ccc(F)cc3)C[C@@H](CO)O2)CC1	none (no result: AI-2 QS modul, GRIN3A LBD mod, NTR1 ag, Mot1-301 SUMO, AHR activator)
C/C(=N\Nc1nc2ccccc2[nH]1)c1cc2ccccc2o1	AHR activator 53.8
Cc1noc(C)c1NC(=O)Nc1ccc2c(c1)C(=O)N([C@@H](C)CO)C[C@@H](C)[C@@H](CN(C)Cc1ccc3c(c1)OCO3)O2	none (no result: AI-2 QS modul)
O=c1oc(C2(O)CCCCC2)cc2ccc(-c3ccc4[nH]ccc4c3)cc12	GRIN3A LBD mod 11 (no result: AI-2 QS modul)
Cc1ccc(C)c(Nc2cc(C)nc(-c3ccccc3O)n2)c1	none
COc1ccccc1NC(=O)C(C)OC(=O)Cn1cnc2c1c(=O)n(C)c(=O)n2C (stereo not drawn)	none
COc1cccc(/C=N/NC(=O)C(=O)N2CCCCCC2)c1O	none
COc1ccc(OC)c(Nc2nc(NCc3ccco3)nc(N)c2[N+](=O)[O-])c1	AHR activator 62
CC(OC(=O)Cc1n[nH]c(=O)c2ccccc12)C(=O)Nc1ccccc1[N+](=O)[O-] (stereo not drawn)	H9c2 protect 72
Cc1cccc(C(=O)Nc2ccc(C(=O)N/N=C/c3ccc4c(c3)OCO4)cc2)c1	GRIN3A LBD mod 24
Cc1cccn2c(=O)c3cc(C(=O)NCCN4CCOCC4)c(=N)n(CCc4ccccc4)c3nc12	none
O=C(CC1CCCC1)N1CCN(S(=O)(=O)c2c(F)cccc2F)CC1	none (no result: AI-2 QS modul, GRIN3A LBD mod, NTR1 ag, Mot1-301 SUMO, AHR activator)
Fc1ccc(-c2csc(-c3ccncc3)n2)cc1	GRIN3A LBD mod 26
COC(=O)/C=C/c1ccc2c(c1)OCO2	none
CCCC(=O)N1CCCC(C(=O)c2cccc(OC(C)C)c2)C1 (stereo not drawn)	none (no result: NTR1 ag)
Fc1cccc(NCCc2c[nH]c3ccccc23)n1	GRIN3A LBD mod 14.7
CCN(CC)C(=N)/C(C#N)=N/Nc1ccc(C)cc1	AHR activator 75
O=C(CSc1ncn(-c2ccccc2)n1)Nc1ccc2c(c1)OCO2	GRIN3A LBD mod 12.8
CCSc1nc2sc3c(c2c(=O)[nH]1)CCc1ccccc1-3	AHR activator 57
COc1ccc(OC)c(C(=O)CSc2nnc(Cc3cccs3)n2CCc2ccccc2)c1	AHR activator 59
COc1ccc(NC(=S)NNC(=O)CNc2ccc(Cl)cc2)cc1	GRIN3A LBD mod 12
CS(=O)(=O)c1ccc(C(=O)OCC(=O)NC23CC4CC(CC(C4)C2)C3)cc1[N+](=O)[O-]	NTR1 ag 68
Cc1ccc2nc(NC(=O)c3ccccc3F)sc2c1	none
Cc1ccc(C)c(OCC(O)CN2CCC(Cc3ccccc3)CC2)c1 (stereo not drawn)	none
O=C(O)CC(NC(=O)c1ccccc1NC(=O)c1ccccc1)C(=O)O (stereo not drawn)	GRIN3A LBD mod 28
COc1cccc(/C=N/NC(=O)c2cc3c(OC)cccc3[nH]2)c1OC	AHR activator 54
CCCCCCC1CC(CCc2nc(=S)[nH][nH]2)C(=O)O1 (stereo not drawn)	none
Cc1cc(C)c2[nH]c3nc(SCC(=O)O)nnc3c2c1	AHR activator 49.6
O=C(/C=C/[C@H]1O[C@@H](n2ccc(=O)[nH]c2=O)[C@H](O)[C@@H]1O)N[C@@H](Cc1ccccc1)C(=O)O	none (no result: AI-2 QS modul, GRIN3A LBD mod, NTR1 ag, Mot1-301 SUMO, AHR activator)
Nn1c(-c2cccs2)nc2sc3c(c2c1=O)CCCC3	AHR activator 58
COc1cc(NC(=O)Nc2ccccc2OC)c(OC)cc1NC(=O)CN1CCCCC1	none
O=C(CSc1nc2ccccc2c(=O)[nH]1)N1CCN(S(=O)(=O)c2ccccc2)CC1	H9c2 protect 56.4
CCOc1ccc(NC(=O)c2cccc3ccccc23)cc1	GRIN3A LBD mod 42 (no result: AI-2 QS modul)
COCC(=O)n1nc(-c2ccccc2)nc1NCc1ccc(F)cc1	GRIN3A LBD mod 12.7
COc1ccc(NC(=O)c2cc3c(-c4ccc(OC)c(OC)c4)nn(C)c3s2)cc1OC	H9c2 protect 62
CCOc1ccc(NC(=O)c2cc(OC)nc3ccccc23)cc1	AHR activator 65 (no result: GRIN3A LBD mod)
Cc1c(NC(=O)CSc2ccc(Cl)cc2)cccc1-c1nc2cc(Cl)ccc2o1	GRIN3A LBD mod 18.2, AHR activator 96.7
C/C=C/C(=O)N[C@@H]1c2ccccc2CC[C@@H]1OCc1ccccc1	none (no result: AI-2 QS modul, Mot1-301 SUMO, AHR activator)
O=C(NNC(=S)NC(=O)c1cccs1)c1ccc(O)cc1	none (no result: AHR activator)
CCOc1ccc(NC(=O)c2ccc(N3CC4CC(C3)c3cccc(=O)n3C4)c(NC(=O)c3cccnc3)c2)cc1 (stereo not drawn)	none
COc1cccc(/C=N/NC(=O)c2cc3cc([N+](=O)[O-])ccc3s2)c1O	GRIN3A LBD mod 12.3 (no result: NTR1 ag)
Cc1ccc([N+](=O)[O-])cc1N(CC(=O)NC1CCCC1)S(C)(=O)=O	none
O=C(NCc1cccs1)C1CCC(CNS(=O)(=O)c2ccc(Br)s2)CC1 (stereo not drawn)	none
Cc1ccccc1NC(=O)/C=C/c1ccc([N+](=O)[O-])s1	AHR activator 50 (no result: NTR1 ag)
CCOc1ccc(S(=O)(=O)N2CCCCC2)cc1NS(=O)(=O)c1cccs1	none (no result: AI-2 QS modul)
O=C(N/N=C/c1ccco1)c1cc(-c2cccc(Br)c2)nc2ccccc12	GRIN3A LBD mod 12, AHR activator 50
COc1ccccc1CNC(=O)N1CCN(c2ccccc2C)CC1	none
